Laboratory results taken from PubChem BioAssay (Tox21).
Inconclusive results are not listed. Calls of active or inactive are those of the source. Unless noted, calls follow the shape of the dose curve; as a rule, active = well fitted curve in the direction sought with a large enough effect in the repeat runs; inconclusive = weak or mixed curves; inactive = no such curve, though single readings can be large; an effect the other way counts as inactive or inconclusive.

Legend:
[1] = qHTS assay to identify small molecule agonists of the peroxisome proliferator-activated receptor delta (PPARd) signaling pathway - cell viability counter screen (AID 743211); also: % is scaled to controls: 0 for no effect and ±100 for the full control effect; nearly all actives have a fitted effect of over 55% in size
Outline: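 Following 5 h plating at 37 C and 5% CO2, PPARd UAS-bla HEK293H cells took up test compounds for 17 h. Viability was quantified by luminescence 30 min after CellTiter-Glo addition at room temperature.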

[2] = target: Peroxisome proliferator-activated receptor delta (Homo sapiens) (UniProt Q03181); experiment: qHTS assay to identify small molecule agonists of the peroxisome proliferator-activated receptor delta (PPARd) signaling pathway (AID 743212; calls by dose curve; also: % is scaled to controls: 0 for no effect and ±100 for the full control effect)
Chain of Peroxisome proliferator-activated receptor delta (Homo sapiens) (Q03181 whole entry, looked up): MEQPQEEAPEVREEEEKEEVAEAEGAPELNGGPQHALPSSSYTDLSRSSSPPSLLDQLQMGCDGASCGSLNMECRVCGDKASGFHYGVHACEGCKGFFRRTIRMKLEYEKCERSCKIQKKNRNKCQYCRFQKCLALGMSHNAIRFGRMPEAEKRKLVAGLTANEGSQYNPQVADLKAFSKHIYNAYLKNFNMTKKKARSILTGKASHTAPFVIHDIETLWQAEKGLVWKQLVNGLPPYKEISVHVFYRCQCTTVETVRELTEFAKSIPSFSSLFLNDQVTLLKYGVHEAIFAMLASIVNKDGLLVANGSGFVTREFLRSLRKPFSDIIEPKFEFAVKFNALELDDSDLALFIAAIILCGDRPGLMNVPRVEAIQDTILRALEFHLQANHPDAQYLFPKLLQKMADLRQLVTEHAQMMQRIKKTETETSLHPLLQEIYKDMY
Outline: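 A PPARd-bla HEK293H line with beta-lactamase under an Upstream Activator Sequence is treated with compounds at 37 C. Substrate loading for 2 h at room temperature precedes the fluorescence measurement.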

[3] = qHTS assay to identify small molecule agonists of the farnesoid-X-receptor (FXR) signaling pathway - cell viability counter screen (AID 743218); also: % is scaled to controls: 0 for no effect and ±100 for the full control effect; nearly all actives have a fitted effect of over 45% in size
Outline: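 HEK 293T FXR-bla cells; 5 h pre-incubation, 16 h compound exposure at 37 C; LiveBLAzer substrate 2 h RT, then CellTiter-Glo 30 min RT, luminescence.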

[4] = qHTS assay to identify small molecule antagonists of the farnesoid-X-receptor (FXR) signaling pathway - cell viability counter screen (AID 743221; active = well fitted cell-killing curve with a large enough effect in the repeat runs, not every such curve was filed as active; also: % is scaled to controls: 0 for no effect and ±100 for the full control effect; nearly all actives have a fitted effect of over 50% in size)
Outline: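 Compound effects on cell number were measured as CellTiter-Glo luminescence in HEK 293T cells expressing FXR-UAS-bla, after 16 h at 37 C with 50 uM CDCA (final).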

[5] = qHTS assay to identify small molecule antagonists of the vitamin D receptor (VDR) signaling pathway - cell viability counter screen (AID 743225); also: % is scaled to controls: 0 for no effect and ±100 for the full control effect; nearly all actives have a fitted effect of over 50% in size
Outline: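 In this counter screen, VDR-bla HEK 293T cells receive test compound plus 3 nM final calcitriol for 16 h at 37C. Room-temperature steps of 2 h with the beta-lactamase substrate, then 30 min with CellTiter-Glo, precede the luminescence read.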

[6] = qHTS assay to identify small molecule agonists of the NFkB signaling pathway (AID 1159509; active = well fitted curve in the direction sought with a large enough effect in the signal ratio in the repeat runs, not every such curve was filed as active; the % refers to the signal ratio; also: series mostly up to about 61 µM; % is scaled to controls: 0 for no effect and ±100 for the full control effect)
Outline: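 ME-180 NFkB-bla, 2,000 cells/well, overnight plating; cpd pinned in DMSO, 5 h 37 C; B/G FRET substrate 1.5 h RT; ex 405, em 460/530 nm.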

[7] = qHTS assay to identify small molecule agonists of the NFkB signaling pathway - cell viability counter screen (AID 1159515; calls by dose curve; also: series mostly up to about 61 µM; % is scaled to controls: 0 for no effect and ±100 for the full control effect; nearly all actives have a fitted effect of over 55% in size)
Outline: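 Luminescence from CellTiter-Glo (30 min, room temperature) gives viability, measured in the same wells as the beta-lactamase reporter read. Cells were NFkB-bla ME-180, 2,000 per well, treated 5 hr with compounds.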

[8] = qHTS assay to identify small molecule agonists of the endoplasmic reticulum stress response signaling pathway (AID 1159516; active = well fitted activation curve with a large enough effect in the signal ratio in the repeat runs, not every such curve was filed as active; the % refers to the signal ratio; also: % is scaled to controls: 0 for no effect and ±100 for the full control effect)
Outline: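 Read-out is beta-lactamase cleavage of a FRET substrate (405 nm excitation; 460 and 530 nm emissions) in ESRE-bla HeLa cells after a 5 hr compound exposure at 37 C. Substrate incubation ran 2 hr at room temperature.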

[9] = qHTS assay to identify small molecule agonists of the endoplasmic reticulum stress response signaling pathway - cell viability counter screen (AID 1159517; calls by dose curve;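 also: HeLa cells carrying an ER stress response element beta-lactamase reporter; series mostly up to about 61 µM; % is scaled to controls: 0 for no effect and ±100 for the full control effect; nearly all actives have a fitted effect of over 50% in size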)
Outline: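 CellTiter-Glo was added to wells already read for beta-lactamase FRET, and luminescence was recorded 30 min later. Cells: ESRE-bla HeLa, 1,500 per well, compound exposure 5 hr at 37 C.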

[10] = qHTS assay to identify small molecule antagonists of the retinoid-related orphan receptor gamma (ROR-gamma) signaling pathway - cell viability counter screen (AID 1159520); also: % is scaled to controls: 0 for no effect and ±100 for the full control effect; nearly all actives have a fitted effect of over 50% in size
Outline: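 Tet-on ROR gamma CHO cells (1,000/well) were plated 4 hr, given compounds in DMSO for 2 hr at 37 C, then induced with 1 uM final doxycycline for 16 hr. Viability was read as ATP by CellTiter-Glo luminescence after 30 min.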

[11] = target: Nuclear receptor ROR-gamma (Homo sapiens) (UniProt P51449); experiment: qHTS assay to identify small molecule antagonists of the retinoid-related orphan receptor gamma (ROR-gamma) signaling pathway (AID 1159521)
Outline: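 Screening format: cell-based luciferase reporter in CHO cells with doxycycline-inducible RORγ. Compound pre-exposure lasts 2 h, doxycycline is 1 uM final, induction runs 16 h at 37 C, and ONE-Glo luminescence is read.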

[12] = qHTS assay to identify small molecule agonists of the AP-1 signaling pathway - cell viability counter screen (AID 1159525; calls by dose curve; also: nearly all actives have a fitted effect of over 55% in size)
Outline: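 ME-180 AP-1-bla, 2500 cells/well, Opti-MEM + 0.5% dialyzed FBS; overnight 37 °C; cpd 15-pt titration, 5 h 37 °C; CellTiter-Glo 30 min RT; luminescence read; normalised to TOAB and DMSO controls.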

[13] = target: Bile acid receptor (Homo sapiens) (UniProt Q96RI1); experiment: qHTS assay to identify small molecule antagonists of the farnesoid-X-receptor (FXR) signaling pathway (AID 743217; active = well fitted inhibition curve with a large enough effect in the signal ratio in the repeat runs, not every such curve was filed as active; the % refers to the signal ratio; also: % is scaled to controls: 0 for no effect and ±100 for the full control effect)
Chain of Bile acid receptor (Homo sapiens) (Q96RI1 whole entry, looked up): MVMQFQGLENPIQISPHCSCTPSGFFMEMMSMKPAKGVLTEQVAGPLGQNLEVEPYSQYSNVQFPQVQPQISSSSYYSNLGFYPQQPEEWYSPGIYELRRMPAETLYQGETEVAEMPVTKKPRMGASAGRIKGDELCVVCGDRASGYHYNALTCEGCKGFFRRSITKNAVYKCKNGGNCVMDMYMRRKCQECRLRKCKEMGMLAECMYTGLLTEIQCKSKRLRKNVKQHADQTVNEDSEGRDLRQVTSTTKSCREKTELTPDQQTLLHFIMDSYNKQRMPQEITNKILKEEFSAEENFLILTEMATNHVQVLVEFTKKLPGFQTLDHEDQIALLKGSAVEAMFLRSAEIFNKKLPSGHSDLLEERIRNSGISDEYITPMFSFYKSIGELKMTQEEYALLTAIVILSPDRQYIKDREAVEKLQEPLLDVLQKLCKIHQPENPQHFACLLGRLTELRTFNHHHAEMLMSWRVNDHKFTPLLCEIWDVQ
Outline: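 HEK 293T FXR-UAS-bla, 5000 cells/well; compound + CDCA 50 uM final; 16 h, 37 °C; B/G FRET substrate 2 h RT; fluorescence.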

[14] = target: Bile acid receptor (Homo sapiens) (UniProt Q96RI1); experiment: qHTS assay to identify small molecule agonists of the farnesoid-X-receptor (FXR) signaling pathway (AID 743220; active = well fitted activation curve with a large enough effect in the signal ratio in the repeat runs, not every such curve was filed as active; the % refers to the signal ratio; also: % is scaled to controls: 0 for no effect and ±100 for the full control effect)
Outline: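 Beta-lactamase reporter under UAS control in GeneBLAzer FXR HEK 293T cells (5000/well) measured with LiveBLAzer FRET substrate after 2 h at room temperature. Compound exposure lasted 16 h at 37C.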

[15] = target: Vitamin D3 receptor (Homo sapiens) (UniProt P11473); experiment: qHTS assay to identify small molecule agonists of the vitamin D receptor (VDR) signaling pathway (AID 743222; calls by dose curve; also: % is scaled to controls: 0 for no effect and ±100 for the full control effect)
Chain of Vitamin D3 receptor (Homo sapiens) (P11473 whole entry, looked up): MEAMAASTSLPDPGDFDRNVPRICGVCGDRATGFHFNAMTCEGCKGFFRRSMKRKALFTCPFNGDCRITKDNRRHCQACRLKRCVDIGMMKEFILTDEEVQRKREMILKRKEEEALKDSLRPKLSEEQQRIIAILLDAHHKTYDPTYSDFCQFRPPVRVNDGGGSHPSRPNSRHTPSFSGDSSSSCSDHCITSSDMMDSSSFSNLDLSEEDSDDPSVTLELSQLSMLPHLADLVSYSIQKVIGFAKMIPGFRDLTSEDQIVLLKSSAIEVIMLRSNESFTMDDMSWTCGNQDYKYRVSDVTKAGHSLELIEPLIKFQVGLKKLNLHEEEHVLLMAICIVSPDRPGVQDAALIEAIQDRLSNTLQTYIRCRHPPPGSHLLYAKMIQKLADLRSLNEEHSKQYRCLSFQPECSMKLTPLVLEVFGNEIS
Outline: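 VDR-bla cells, 2,000/well; 4 h preincubation 37C; cpd (DMSO) 16 h; LiveBLAzer B/G substrate 2 h RT; fluorescence intensity read.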

[16] = target: Vitamin D3 receptor (Homo sapiens) (UniProt P11473); experiment: qHTS assay to identify small molecule antagonists of the vitamin D receptor (VDR) signaling pathway (AID 743223; active = well fitted inhibition curve with a large enough effect in the signal ratio in the repeat runs, not every such curve was filed as active; the % refers to the signal ratio; also: % is scaled to controls: 0 for no effect and ±100 for the full control effect)
Outline: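 Beta-lactamase activity in VDR-bla cells is measured by FRET substrate fluorescence (2 h, room temperature) after cells spend 16 h at 37C with test compound and 3 nM final 1alpha,25-dihydroxyvitamin D3.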

[17] = qHTS assay to identify small molecule agonists of the vitamin D receptor (VDR) signaling pathway - cell viability counter screen (AID 743224)
Outline: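 Luminescence from CellTiter-Glo, read after 30 min at room temperature, reports viability of VDR-bla cells treated with compounds for 16 h at 37C in the wells used for the beta-lactamase FRET read.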

[18] = qHTS assay to identify small molecule antagonists of the peroxisome proliferator-activated receptor delta (PPARd) signaling pathway - cell viability counter screen (AID 743213); also: nearly all actives have a fitted effect of over 50% in size; also: potency is read from the fitted curve at half-maximal effect
Outline: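 Cytotoxicity counter screen: CellTiter-Glo luminescence read 30 min after addition, in the same wells as the reporter assay. There, PPARd UAS-bla HEK293H cells (3000/well) were treated 17 h at 37 C with compound and 300 nM L165041.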

[19] = target: Peroxisome proliferator-activated receptor delta (Homo sapiens) (UniProt Q03181); experiment: qHTS assay to identify small molecule antagonists of the peroxisome proliferator-activated receptor delta (PPARd) signaling pathway (AID 743215; active = well fitted inhibition curve with a large enough effect in the signal ratio in the repeat runs, not every such curve was filed as active; the % refers to the signal ratio)
Outline: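 Read-out is beta-lactamase FRET fluorescence, measured 2 h after substrate addition at room temperature. Beforehand, UAS-bla HEK293H cells carrying the PPARd reporter were exposed to compounds with L165041 at 300 nM final for 17 h at 37 C.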

COC(=O)c1ccc2cc(C(=O)OC)ccc2c1
inactive: Potency [1] | outcome [2] | Potency [3] | outcome [4] | Potency [5] | outcome [6] | outcome [7] | outcome [8] | outcome [9] | activity, negative = cytotoxicity [10] -0.583% [at 19 µM] | activity change, negative = inhibition [11] 0.445% [at 19 µM] | viability change, negative = cytotoxic [12] 2.85% [at 15.8 µM]

Cc1cc2nc(N)sc2cc1C
inactive: Potency [1] | outcome [13] | Potency [3] | outcome [14] | outcome [4] | outcome [15] | outcome [16] | Potency [17] | Potency [5] | outcome [6] | outcome [7] | outcome [8] | outcome [9] | Potency [10] | Potency [11] | outcome [12]

CC1(O)CSC(C)(O)CS1 (stereo unspecified)
inactive: Potency [1] | Potency [18] | Potency [3] | outcome [14] | Potency [5] | outcome [6] | outcome [7] | outcome [8] | outcome [9] | Potency [10] | Potency [11] | outcome [12]

O=C1CCCCCCCCCCC(=O)OCCO1
inactive: Potency [1] | Potency [18] | Potency [3] | outcome [4] | outcome [15] | outcome [16] | Potency [17] | Potency [5] | outcome [6] | outcome [7] | outcome [8] | outcome [9] | Potency [10] | Potency [11] | outcome [12]

CCCc1c2oc(C(=O)O)cc(=O)c2cc2c(=O)cc(C(=O)O)n(CC)c12
inactive: Potency [1] | outcome [2] | Potency [18] | outcome [19] | outcome [13] | Potency [3] | outcome [14] | outcome [4] | outcome [16] | Potency [17] | Potency [5] | outcome [6] | outcome [7] | outcome [8] | outcome [9] | Potency [10] | Potency [11] | outcome [12]

Cc1c[nH]c(=S)[nH]c1=O
inactive: outcome [2] | Potency [3] | outcome [16] | Potency [5] | outcome [6] | outcome [7] | outcome [8] | outcome [9] | Potency [10] | Potency [11] | outcome [12]
active: Potency [18] 55.1 µM

CC(Oc1c(Cl)cccc1Cl)C1=NCCN1 (stereo unspecified)
inactive: Potency [1] | outcome [2] | Potency [18] | outcome [19] | Potency [3] | outcome [4] | outcome [15] | outcome [16] | Potency [17] | Potency [5] | outcome [6] | outcome [7] | outcome [8] | outcome [9] | Potency [10] | Potency [11] | outcome [12]

Cc1ccc(C(C)C)cc1O
inactive: Potency [1] | Potency [18] | Potency [3] | outcome [15] | Potency [17] | Potency [5] | outcome [6] | outcome [7] | outcome [8] | outcome [9] | Potency [10] | Potency [11] | outcome [12]

Cc1c(C(=O)NCCO)[n+](=O)c2ccccc2n1[O-]
inactive: Potency [1] | outcome [2] | Potency [18] | outcome [19] | Potency [3] | outcome [15] | outcome [16] | Potency [17] | Potency [5] | outcome [6] | outcome [7] | outcome [8] | outcome [9] | Potency [10] | Potency [11] | outcome [12]
